Assay results reported in the supplement of paper PMC12067093, “Discovery and optimisation of a covalent ligand for TRIM25 and its application to targeted protein ubiquitination” (Chemical Science, 2025).
Targets with the largest changes are over-represented here; the source holds about 21,000 in all.

compound: CC1Cc2ccccc2N1C(=O)C1CCCN(C1)C(=O)CCl (mixture of isomers) [TRIM25 ligand 11 (diastereomer mixture)]; assay: probe-labelled cysteine peptide fold change vs DMSO (competition) (log2 fold change); higher = less target engagement (more negative = stronger competition); settings: 10 µM; THP-1; incubation time: 4 h
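Further: competitive chemoproteomic profiling in live THP-1 cells with an iodoacetamide desthiobiotin (IA-DTB) probe, comparing probe-labelled peptide intensities in compound-treated cells against DMSO-treated controls.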

UniProt P57721, sequence (P57721 whole entry, looked up): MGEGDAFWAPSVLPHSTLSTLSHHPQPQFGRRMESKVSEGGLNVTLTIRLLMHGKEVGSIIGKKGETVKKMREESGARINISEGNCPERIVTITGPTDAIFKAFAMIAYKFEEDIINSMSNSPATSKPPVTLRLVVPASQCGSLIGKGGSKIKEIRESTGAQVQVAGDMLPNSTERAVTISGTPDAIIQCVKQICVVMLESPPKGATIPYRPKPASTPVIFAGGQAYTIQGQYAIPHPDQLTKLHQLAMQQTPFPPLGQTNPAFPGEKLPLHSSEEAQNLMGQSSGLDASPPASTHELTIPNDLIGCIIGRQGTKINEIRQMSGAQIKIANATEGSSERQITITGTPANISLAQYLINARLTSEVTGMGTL
UniProt P09874, sequence (P09874 whole entry, looked up): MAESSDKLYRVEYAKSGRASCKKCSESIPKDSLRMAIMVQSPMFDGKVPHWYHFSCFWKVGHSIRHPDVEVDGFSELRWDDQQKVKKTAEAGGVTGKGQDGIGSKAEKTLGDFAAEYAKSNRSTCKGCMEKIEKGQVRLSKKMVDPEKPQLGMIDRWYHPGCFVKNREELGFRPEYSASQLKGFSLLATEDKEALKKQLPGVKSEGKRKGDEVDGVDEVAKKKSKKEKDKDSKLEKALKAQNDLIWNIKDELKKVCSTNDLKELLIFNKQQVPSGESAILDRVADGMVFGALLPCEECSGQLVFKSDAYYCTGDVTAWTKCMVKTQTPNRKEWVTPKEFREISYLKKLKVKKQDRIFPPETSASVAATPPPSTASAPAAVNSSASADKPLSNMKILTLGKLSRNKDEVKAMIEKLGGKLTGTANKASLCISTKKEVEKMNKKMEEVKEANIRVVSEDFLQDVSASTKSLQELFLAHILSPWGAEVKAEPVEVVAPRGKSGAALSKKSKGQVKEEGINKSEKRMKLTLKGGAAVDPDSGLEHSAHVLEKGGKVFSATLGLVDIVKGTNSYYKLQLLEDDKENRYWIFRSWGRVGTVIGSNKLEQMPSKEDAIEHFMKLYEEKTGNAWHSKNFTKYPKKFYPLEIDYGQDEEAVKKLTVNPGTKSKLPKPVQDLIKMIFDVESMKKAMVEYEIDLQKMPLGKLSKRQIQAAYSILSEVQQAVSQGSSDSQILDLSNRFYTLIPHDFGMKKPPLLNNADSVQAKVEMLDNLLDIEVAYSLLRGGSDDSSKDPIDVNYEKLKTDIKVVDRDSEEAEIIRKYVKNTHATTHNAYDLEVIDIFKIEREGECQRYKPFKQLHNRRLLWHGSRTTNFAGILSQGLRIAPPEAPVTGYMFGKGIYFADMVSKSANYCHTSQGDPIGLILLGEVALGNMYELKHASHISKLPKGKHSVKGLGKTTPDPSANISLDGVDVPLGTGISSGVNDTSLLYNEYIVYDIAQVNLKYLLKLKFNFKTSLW
UniProt P04181, sequence (P04181 whole entry, looked up): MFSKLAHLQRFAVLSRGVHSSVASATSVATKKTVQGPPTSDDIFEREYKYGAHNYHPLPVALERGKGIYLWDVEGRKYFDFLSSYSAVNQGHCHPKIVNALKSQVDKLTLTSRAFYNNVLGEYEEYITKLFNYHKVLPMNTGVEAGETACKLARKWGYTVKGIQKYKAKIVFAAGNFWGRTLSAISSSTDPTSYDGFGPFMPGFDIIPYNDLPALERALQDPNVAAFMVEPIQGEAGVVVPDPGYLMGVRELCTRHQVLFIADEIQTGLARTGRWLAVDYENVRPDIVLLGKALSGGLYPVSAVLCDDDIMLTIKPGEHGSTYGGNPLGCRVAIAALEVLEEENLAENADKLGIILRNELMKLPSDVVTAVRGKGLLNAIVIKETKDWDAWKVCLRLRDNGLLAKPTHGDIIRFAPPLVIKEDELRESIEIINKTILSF
UniProt Q9UQ80, sequence (Q9UQ80 whole entry, looked up): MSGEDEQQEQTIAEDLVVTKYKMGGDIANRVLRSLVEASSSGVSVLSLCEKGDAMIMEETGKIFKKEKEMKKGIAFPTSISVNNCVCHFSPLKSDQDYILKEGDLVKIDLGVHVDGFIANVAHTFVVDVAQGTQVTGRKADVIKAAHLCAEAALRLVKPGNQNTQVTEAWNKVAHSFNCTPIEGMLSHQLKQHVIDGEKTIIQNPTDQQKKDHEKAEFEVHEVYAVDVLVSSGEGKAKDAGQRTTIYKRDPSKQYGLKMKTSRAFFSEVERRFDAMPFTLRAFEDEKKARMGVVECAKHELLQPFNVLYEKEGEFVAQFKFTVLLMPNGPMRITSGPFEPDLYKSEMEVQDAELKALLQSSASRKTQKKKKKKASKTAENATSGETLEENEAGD
UniProt Q9NTI5, sequence (Q9NTI5 whole entry, looked up): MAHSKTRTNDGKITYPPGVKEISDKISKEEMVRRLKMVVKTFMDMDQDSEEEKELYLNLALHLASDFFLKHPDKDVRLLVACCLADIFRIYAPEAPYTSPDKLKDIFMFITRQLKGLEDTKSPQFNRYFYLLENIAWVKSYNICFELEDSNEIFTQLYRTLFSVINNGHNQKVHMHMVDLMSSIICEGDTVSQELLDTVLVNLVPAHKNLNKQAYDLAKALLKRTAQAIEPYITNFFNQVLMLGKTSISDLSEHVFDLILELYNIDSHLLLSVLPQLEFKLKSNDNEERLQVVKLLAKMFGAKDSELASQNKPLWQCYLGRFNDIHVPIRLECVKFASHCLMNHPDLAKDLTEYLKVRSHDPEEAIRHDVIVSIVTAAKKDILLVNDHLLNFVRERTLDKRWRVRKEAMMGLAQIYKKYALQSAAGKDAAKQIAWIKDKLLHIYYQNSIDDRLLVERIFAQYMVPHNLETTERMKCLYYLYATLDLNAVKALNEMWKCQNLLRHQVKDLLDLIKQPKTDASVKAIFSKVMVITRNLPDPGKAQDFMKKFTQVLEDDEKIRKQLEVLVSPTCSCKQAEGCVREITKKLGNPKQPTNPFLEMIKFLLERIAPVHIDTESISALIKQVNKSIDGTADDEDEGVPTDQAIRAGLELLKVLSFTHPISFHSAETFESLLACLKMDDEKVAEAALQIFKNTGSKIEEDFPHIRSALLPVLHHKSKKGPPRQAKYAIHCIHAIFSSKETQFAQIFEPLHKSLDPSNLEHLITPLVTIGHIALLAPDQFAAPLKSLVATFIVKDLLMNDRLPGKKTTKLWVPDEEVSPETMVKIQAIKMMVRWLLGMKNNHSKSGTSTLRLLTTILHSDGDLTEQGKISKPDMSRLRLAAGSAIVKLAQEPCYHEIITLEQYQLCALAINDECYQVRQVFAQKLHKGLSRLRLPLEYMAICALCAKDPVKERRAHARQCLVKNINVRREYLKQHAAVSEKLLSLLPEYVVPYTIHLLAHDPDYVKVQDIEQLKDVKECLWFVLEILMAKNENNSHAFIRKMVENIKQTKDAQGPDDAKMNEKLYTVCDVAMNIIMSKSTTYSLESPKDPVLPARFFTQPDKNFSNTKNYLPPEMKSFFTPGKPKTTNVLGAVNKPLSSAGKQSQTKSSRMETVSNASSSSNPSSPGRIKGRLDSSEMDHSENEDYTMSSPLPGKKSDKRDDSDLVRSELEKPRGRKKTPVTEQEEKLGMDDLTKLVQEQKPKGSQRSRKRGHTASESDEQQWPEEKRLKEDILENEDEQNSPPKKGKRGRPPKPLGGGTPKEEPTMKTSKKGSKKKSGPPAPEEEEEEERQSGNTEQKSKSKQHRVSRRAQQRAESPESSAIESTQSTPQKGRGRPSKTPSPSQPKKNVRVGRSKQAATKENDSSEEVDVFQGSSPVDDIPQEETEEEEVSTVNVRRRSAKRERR
UniProt Q08J23, sequence (Q08J23 whole entry, looked up): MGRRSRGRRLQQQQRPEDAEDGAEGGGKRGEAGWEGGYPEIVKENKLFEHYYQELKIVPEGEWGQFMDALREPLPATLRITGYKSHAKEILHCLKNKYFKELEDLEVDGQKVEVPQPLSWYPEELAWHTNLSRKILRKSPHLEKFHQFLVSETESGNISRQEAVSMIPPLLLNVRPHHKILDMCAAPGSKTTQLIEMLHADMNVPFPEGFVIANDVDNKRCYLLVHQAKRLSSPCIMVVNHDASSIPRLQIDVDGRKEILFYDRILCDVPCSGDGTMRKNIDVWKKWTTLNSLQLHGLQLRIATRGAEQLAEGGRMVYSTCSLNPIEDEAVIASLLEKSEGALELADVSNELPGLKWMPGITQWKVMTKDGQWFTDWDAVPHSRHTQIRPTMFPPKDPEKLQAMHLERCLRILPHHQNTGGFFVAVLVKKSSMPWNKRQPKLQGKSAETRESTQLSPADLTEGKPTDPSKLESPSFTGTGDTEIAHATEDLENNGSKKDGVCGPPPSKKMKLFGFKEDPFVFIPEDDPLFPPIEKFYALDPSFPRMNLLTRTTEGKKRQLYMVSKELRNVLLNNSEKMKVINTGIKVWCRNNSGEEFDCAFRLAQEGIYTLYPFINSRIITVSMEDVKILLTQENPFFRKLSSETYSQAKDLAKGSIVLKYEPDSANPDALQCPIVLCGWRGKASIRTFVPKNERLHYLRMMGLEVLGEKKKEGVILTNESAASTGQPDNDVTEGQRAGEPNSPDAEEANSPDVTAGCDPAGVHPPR
UniProt O43913, sequence (O43913 whole entry, looked up): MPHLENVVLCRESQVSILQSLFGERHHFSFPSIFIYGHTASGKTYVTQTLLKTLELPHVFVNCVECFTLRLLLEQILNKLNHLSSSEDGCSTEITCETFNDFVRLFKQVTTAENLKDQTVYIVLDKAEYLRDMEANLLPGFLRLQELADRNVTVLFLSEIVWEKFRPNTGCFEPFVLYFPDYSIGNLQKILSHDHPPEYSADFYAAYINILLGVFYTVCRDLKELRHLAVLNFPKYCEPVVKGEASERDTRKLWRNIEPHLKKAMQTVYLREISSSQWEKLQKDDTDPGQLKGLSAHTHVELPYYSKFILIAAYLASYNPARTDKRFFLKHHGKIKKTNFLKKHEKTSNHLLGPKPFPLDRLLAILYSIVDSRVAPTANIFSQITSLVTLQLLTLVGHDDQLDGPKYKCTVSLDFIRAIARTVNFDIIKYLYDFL
UniProt O75607, sequence (O75607 whole entry, looked up): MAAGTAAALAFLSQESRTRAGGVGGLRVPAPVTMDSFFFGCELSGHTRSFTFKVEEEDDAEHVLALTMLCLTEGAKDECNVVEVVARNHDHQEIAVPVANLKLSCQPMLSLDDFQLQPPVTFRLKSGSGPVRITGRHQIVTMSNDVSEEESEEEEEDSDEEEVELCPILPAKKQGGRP

Compared with “NID1_P14543_679_EGSPDALQNPCYIGTHGCDTNAACRPGPR (UniProt P14543)”, “ORC5_O43913_10_PHLENVVLCR (UniProt O43913)” is lower in “probe-labelled cysteine peptide fold change” value: 0.112 for the first, -0.0683 for the second.

Compared with “NSUN6_Q8TEA1_242_ILDLCAAPGGK (UniProt Q8TEA1)”, “PAK3_O75914_424_LTDFGFCAQITPEQSKR (UniProt O75914)” is lower in “probe-labelled cysteine peptide fold change” value: 0.157 for the first, -0.27 for the second.

Compared with “OAT_P04181_150_VLPMNTGVEAGETACK (UniProt P04181)”, “OSBPL3_Q9H4L5_114_CIDLDTEEHIYHLK (UniProt Q9H4L5)” is lower in “probe-labelled cysteine peptide fold change” value: 0.0276 for the first, -0.0859 for the second.

First: NEMF_O60524_575_YLTPGDIYVHADLHGATSCVIK (UniProt O60524)
Second: OPLAH_O14841_408_LLPASFPCIFGPGENQPLSPEASR (UniProt O14841)
The “probe-labelled cysteine peptide fold change” value of the first is higher: 0.0554 for the first, -0.283 for the second.

Going from “NPM3_O75607_79_VEEEDDAEHVLALTMLCLTEGAKDECNVVEVVAR (UniProt O75607)” to “PDS5B_Q9NTI5_732_YAIHCIHAIFSSK (UniProt Q9NTI5)”, the “probe-labelled cysteine peptide fold change” value rises from -0.083 to -0.00231.

First: P4HB_P07237_53+56_YLLVEFYAPWCGHCK (UniProt P07237)
Second: PARK7_Q99497_46_DPVQCSR (UniProt Q99497)
The “probe-labelled cysteine peptide fold change” value of the first is lower: -0.316 for the first, 0.105 for the second.

Going from “NCOA7_Q8NI08_487_GALDLETCEK (UniProt Q8NI08)” to “OS9_Q13438_181_CDLNGRPR (UniProt Q13438)”, the “probe-labelled cysteine peptide fold change” value rises from -0.182 to 0.0235.

Going from “NT5DC1_Q5TFE4_139_YYFYDNYFDLPGALLCAR (UniProt Q5TFE4)” to “NSUN2_Q08J23_673+678_YEPDSANPDALQCPIVLCGWR (UniProt Q08J23)”, the “probe-labelled cysteine peptide fold change” value falls from 0.416 to 0.0479.

Compared with “NET1_Q7Z628_267_GYCSNQLAAK (UniProt Q7Z628)”, “NIT1_Q86X76_251+259_AIETQCYVVAAAQCGR (UniProt Q86X76)” is higher in “probe-labelled cysteine peptide fold change” value: 0.0505 for the first, 0.553 for the second.

Compared with “PARP1_P09874_908_SANYCHTSQGDPIGLILLGEVALGNMYELK (UniProt P09874)”, “NDUFAF4_Q9P032_87_AAETCQEPK (UniProt Q9P032)” is higher in “probe-labelled cysteine peptide fold change” value: -0.146 for the first, -0.0492 for the second.

Compared with “PACSIN2_Q9UNF0_465_MEDEDEQGWCK (UniProt Q9UNF0)”, “NUP98_P52948_1711_HIQQVDCSGNDLEQLHIK (UniProt P52948)” is higher in “probe-labelled cysteine peptide fold change” value: 0.118 for the first, 0.207 for the second.

Compared with “NDRG3_Q9UGV2_30_NFQDFDCQEHDIETTHGVVHVTIR (UniProt Q9UGV2)”, “PARK7_Q99497_46_VTVAGLAGKDPVQCSR (UniProt Q99497)” is lower in “probe-labelled cysteine peptide fold change” value: 0.0929 for the first, -0.13 for the second.

Compared with “NOL6_Q9H6R4_256_LHPCPPPDFFRPCR (UniProt Q9H6R4)”, “NUDT4B_A0A024RBG1_28_AACLCFR<|>NUDT3_O95989_25_AACLCFR<|>NUDT10_Q8NFP7_24_AACLCFR<|>NUDT11_Q96G61_24_AACLCFR<|>NUDT4_Q9NZJ9_25_AACLCFR (UniProt Q9NZJ9+Q8NFP7+Q96G61+O95989)” is higher in “probe-labelled cysteine peptide fold change” value: 0.0181 for the first, 0.153 for the second.

Going from “PA2G4_Q9UQ80_296_MGVVECAKHELLQPFNVLYEK (UniProt Q9UQ80)” to “NLN_Q9BYT8_451_YNHAACFGLQPGCLLPDGSR (UniProt Q9BYT8)”, the “probe-labelled cysteine peptide fold change” value rises from -0.781 to 0.193.

First: OSGEP_Q9NPF4_160_IFGETIDIAVGNCLDR (UniProt Q9NPF4)
Second: NEMF_O60524_663_VDESCVWR (UniProt O60524)
The “probe-labelled cysteine peptide fold change” value of the first is lower: 0.0104 for the first, 0.233 for the second.

Compared with “NKRF_O15226_386_VFLQDHCLAEGYGTKK (UniProt O15226)”, “P4HA1_P13674_293_QKYEMLCR (UniProt P13674)” is higher in “probe-labelled cysteine peptide fold change” value: -0.274 for the first, -0.0868 for the second.

Going from “NVL_O15381_431_FDREICLGIPDEASR (UniProt O15381)” to “NFRKB_Q6P4R8_17_MDSLDHMLTDPLELGPCGDGHGTR (UniProt Q6P4R8)”, the “probe-labelled cysteine peptide fold change” value falls from -0.0502 to -0.196.

First: NUP155_O75694_667_HNGICIYFSR (UniProt O75694)
Second: PAICS_P22234_266_SESQCR (UniProt P22234)
The “probe-labelled cysteine peptide fold change” value of the first is lower: -0.0348 for the first, 1.85 for the second.

Compared with “NUP210_Q8TEM1_746_FVCAPPSR (UniProt Q8TEM1)”, “NSUN5P1_Q3KNT7-3_149_AAAGACTPPCT<|>NSUN5_Q96P11-2_461_AAAGACTPPCT (UniProt Q96P11+Q3KNT7)” is higher in “probe-labelled cysteine peptide fold change” value: 0.0568 for the first, 0.129 for the second.

Compared with “PCBP3_P57721_141_LVVPASQCGSLIGK (UniProt P57721)”, “OSBPL9_Q96SU4_577_SILTVPWVELGGECNINCSK (UniProt Q96SU4)” is higher in “probe-labelled cysteine peptide fold change” value: -0.0567 for the first, 0.311 for the second.
